Laboratory results from PubChem BioAssay (NCATS).
Results filed as inconclusive are left out. Calls of active or inactive are those of the source. Unless noted, the call rests on the fitted dose curve; in most records, active means well fitted curve in the direction sought with a large enough effect; inconclusive means small, poorly fitted or top-dose-only effect, or another doubt; inactive means no such curve, though single readings can be large; an effect the other way counts as inactive or inconclusive.

Experiments:
[1] = qHTS for Inhibitors of Cell Surface uPA Generation: Validation Assay (AID 493164);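 further: RAW 264.7 macrophage cells exposed to compound for 18 h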
Outline: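 ATP-Lite luminescence read-out: ATP remains high when uPA activity-dependent LF translocation into the cytoplasm is blocked. RAW 264.7 cells, 18 h compound exposure at 37 C; 7-point titration, 2.45 nM to 38.3 uM final.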

[2] = molecular target: Galactokinase (Homo sapiens) (UniProt P51570); experiment: qHTS Validation Assay for Inhibitors of Human Galactokinase (GALK) (AID 493189)
Outline: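 5 nM GALK / 100 uM galactose / 35 uM ATP, 20 mM HEPES pH8.0, 5 mM MgCl2, 60 mM NaCl, 1 mM DTT, 0.01% BSA (final). RT 1 h; Kinase-Glo Plus luminescence.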

[3] = Validation screen for small molecules that induce DNA re-replication in SW480 colon adenocarcinoma cells (AID 504364)
Outline: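 Image-based DNA content read-out: Hoechst stain 40 min, total nuclear fluorescence intensity (ex 405 nm, em 500-530 nm) after 48 h compound exposure of 250 SW480 cells/well at 37 C, 5% CO2, versus DMSO vehicle.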

[4] = molecular target: Peptidyl-prolyl cis-trans isomerase NIMA-interacting 1 (Homo sapiens) (UniProt Q13526); experiment: qHTS Validation Assay to Find Inhibitors of Pin1 (AID 504536; active means well fitted inhibition curve with a large enough effect in the polarisation, with a control signal flat, not every such curve was filed as active; the % refers to the polarisation)
Outline: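 Fluorescence polarization competition: compounds (titration) displace HiFluor-488-labeled Pin1-1b peptide from Pin1 (0.3 uM final) in pH 7.5 HEPES buffer with DTT, 10 min at room temperature; %Activity normalized to no-enzyme wells, curves fitted.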

[5] = molecular target: Phosphoglycerate kinase, glycosomal (Trypanosoma brucei brucei) (UniProt P07378); experiment: qHTS Validation Assay to Find Inhibitors of Phosphoglycerate Kinase (AID 504547)
Outline: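 In TEA buffer (100mM, pH 7.6) containing 5mM MgCl2 and 0.01% Tween-20, the GAPDH-coupled PGK reaction proceeded for 60 minutes at room temperature before a single luminescence reading using Kinase-Glo Plus.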

[6] = molecular target: phosphoglycerate mutase (Leishmania major) (UniProt Q4Q090); experiment: qHTS Validation Assay to Find Inhibitors of Phosphoglycerate Mutase (AID 504548); conditions: Potency: inhibition qHTS;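 further: end-point luminescence from Kinase-GloPlus after the PGAM reaction; series mostly up to about 58 µM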
Outline: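 L. major PGAM (1.25nM final) was added to substrate buffer and pinned compound, incubated 45 minutes at room temperature, then Kinase-GloPlus added; luminescence read after 10 minutes. Buffer: 100 mM TEA pH 7.6, 5 mM MgCl2, 0.01% Tween-20.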

[7] = molecular target: Ubiquitin carboxyl-terminal hydrolase 1 (Homo sapiens) (UniProt O94782); experiment: Inhibitors of USP1/UAF1: Pilot qHTS (AID 504865);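 further: rhodamine fluorescence freed from ubiquitin-rhodamine substrate followed over time; top concentration of the series differs between compounds; nearly all actives have a fitted effect of over 35% in size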
Outline: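 In 50mM HEPES pH 7.8 containing 0.5mM EDTA, 1mM TCEP, 0.1 mg/ml BSA and 0.01% Tween-20, 1nM USP1/UAF1 is exposed to compound for 15 min, then Ub-Rho (150nM final) is added and fluorescence is read over time.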

[8] = qHTS for Inhibitors of ATXN expression: Validation of Cytotoxic Assay (AID 588349)
Outline: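 Cytotoxicity counter-screen: ATP-based luminescent viability (CellTiter Glo) after 72 hr exposure of HEK293 cells to a compound titration at 37 degrees C.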

[9] = qHTS for Inhibitors of ATXN expression: Validation (AID 588378); further: series mostly up to about 57 µM; nearly all actives have a fitted effect of over 75% in size
Outline: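 Compounds were pinned onto attached HEK293 cells carrying an ATXN2-firefly luciferase construct and incubated 24 hrs at 37 degrees C. Each well then received a fluorescent viability reagent followed by luciferase substrate for end-point luminescence.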

[10] = molecular target: DNA dC->dU-editing enzyme APOBEC-3G (Homo sapiens) (UniProt Q9HC16); experiment: qHTS for inhibitors of Vif-A3G interactions: Validation (AID 588379)
Outline: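 Yellow fluorescence (Ex 488, Em 500-530) of Vif-coexpressing HeLa A3G-eYFP cells, scanned by Acumen cytometer, reports blocked A3G degradation. Cells plated at 700/well overnight at 37 deg C before compound addition, then a further overnight compound incubation at 37 deg C.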

Measured: Potency

Chain of Peptidyl-prolyl cis-trans isomerase NIMA-interacting 1 (Homo sapiens) (Q13526 whole entry, looked up): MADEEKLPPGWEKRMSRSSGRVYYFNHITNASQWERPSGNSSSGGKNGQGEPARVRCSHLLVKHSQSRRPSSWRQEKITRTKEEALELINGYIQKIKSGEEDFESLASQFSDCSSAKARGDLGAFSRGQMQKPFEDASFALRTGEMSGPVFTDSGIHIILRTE
Chain of phosphoglycerate mutase (Leishmania major) (Q4Q090 1-553): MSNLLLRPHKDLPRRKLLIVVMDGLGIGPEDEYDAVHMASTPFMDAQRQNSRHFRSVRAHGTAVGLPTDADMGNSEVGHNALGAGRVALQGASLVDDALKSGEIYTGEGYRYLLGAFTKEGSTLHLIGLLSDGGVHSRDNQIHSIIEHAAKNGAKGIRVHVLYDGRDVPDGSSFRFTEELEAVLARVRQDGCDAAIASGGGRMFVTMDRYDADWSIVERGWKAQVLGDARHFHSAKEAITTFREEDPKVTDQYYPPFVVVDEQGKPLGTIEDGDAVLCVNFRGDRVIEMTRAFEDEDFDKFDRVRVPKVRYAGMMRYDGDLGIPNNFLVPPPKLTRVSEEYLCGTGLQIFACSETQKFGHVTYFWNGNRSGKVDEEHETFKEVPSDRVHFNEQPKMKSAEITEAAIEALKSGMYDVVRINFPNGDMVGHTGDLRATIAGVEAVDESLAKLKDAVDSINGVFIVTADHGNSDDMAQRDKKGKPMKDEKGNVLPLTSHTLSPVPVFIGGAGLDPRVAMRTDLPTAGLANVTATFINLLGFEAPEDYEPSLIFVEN
Chain of Ubiquitin carboxyl-terminal hydrolase 1 (Homo sapiens) (O94782 whole entry, looked up): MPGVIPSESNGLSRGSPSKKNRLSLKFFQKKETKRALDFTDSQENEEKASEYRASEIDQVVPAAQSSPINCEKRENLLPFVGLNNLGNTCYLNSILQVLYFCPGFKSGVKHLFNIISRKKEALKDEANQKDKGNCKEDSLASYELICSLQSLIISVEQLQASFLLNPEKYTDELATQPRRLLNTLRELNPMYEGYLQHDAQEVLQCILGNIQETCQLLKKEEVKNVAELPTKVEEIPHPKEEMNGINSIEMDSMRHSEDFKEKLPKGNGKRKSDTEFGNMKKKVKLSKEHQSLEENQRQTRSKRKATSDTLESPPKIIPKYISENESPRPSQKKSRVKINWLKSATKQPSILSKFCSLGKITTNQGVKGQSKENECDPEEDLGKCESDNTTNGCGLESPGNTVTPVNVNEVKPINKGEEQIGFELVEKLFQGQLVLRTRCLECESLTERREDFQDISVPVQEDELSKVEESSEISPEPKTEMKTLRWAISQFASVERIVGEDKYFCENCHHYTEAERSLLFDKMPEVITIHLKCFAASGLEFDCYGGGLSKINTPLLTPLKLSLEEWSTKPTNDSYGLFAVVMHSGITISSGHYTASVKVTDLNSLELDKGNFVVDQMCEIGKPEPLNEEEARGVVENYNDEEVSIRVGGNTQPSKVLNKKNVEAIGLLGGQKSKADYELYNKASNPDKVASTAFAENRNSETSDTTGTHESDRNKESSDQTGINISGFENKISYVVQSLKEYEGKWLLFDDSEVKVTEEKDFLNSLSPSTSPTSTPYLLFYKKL
Chain of Galactokinase (Homo sapiens) (P51570 whole entry, looked up): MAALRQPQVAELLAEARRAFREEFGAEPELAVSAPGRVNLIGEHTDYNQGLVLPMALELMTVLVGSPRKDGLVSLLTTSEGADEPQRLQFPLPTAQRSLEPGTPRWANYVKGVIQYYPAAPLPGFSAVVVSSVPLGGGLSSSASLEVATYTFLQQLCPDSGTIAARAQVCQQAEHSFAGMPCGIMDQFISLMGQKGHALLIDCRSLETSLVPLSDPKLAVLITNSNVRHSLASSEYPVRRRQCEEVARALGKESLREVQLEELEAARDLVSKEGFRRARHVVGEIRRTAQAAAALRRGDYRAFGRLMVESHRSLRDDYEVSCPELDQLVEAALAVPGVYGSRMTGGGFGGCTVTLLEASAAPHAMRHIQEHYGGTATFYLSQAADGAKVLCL
Chain of Phosphoglycerate kinase, glycosomal (Trypanosoma brucei brucei) (P07378 whole entry, looked up): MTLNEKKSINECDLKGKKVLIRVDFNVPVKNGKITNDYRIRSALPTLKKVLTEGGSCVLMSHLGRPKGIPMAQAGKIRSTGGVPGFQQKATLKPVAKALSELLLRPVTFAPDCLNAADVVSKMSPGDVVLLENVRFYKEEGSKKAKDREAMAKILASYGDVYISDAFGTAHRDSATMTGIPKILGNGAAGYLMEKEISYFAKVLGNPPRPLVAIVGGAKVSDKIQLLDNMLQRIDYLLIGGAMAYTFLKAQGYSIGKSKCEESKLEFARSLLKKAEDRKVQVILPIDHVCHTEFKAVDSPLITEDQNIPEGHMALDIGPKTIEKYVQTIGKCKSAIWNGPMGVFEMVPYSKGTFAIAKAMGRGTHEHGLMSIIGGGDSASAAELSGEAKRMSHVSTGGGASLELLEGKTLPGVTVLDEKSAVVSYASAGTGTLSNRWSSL
Chain of DNA dC->dU-editing enzyme APOBEC-3G (Homo sapiens) (Q9HC16 whole entry, looked up): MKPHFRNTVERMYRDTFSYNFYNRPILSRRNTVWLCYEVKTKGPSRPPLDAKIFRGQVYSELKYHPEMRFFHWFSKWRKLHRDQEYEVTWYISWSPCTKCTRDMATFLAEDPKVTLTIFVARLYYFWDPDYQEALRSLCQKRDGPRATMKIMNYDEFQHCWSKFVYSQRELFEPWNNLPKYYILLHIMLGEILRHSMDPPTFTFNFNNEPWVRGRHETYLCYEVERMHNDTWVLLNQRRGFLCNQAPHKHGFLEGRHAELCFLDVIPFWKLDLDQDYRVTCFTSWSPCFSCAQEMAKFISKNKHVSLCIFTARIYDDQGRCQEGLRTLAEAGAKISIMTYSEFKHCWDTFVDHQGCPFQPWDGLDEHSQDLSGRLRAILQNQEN

NC(Cc1cccc(-c2ccccc2CP(=O)(O)O)c1)C(=O)O (centres undefined)
not listed: [10]
inactive: all other assays above

Cn1c(=O)[nH]c2ncn(C)c2c1=O
not listed: [10]
inactive: all other assays above

C#CC(N)CCC(=O)O (centres undefined)
not listed: [10]
inactive: all other assays above

COc1ccc2c(c1)c(CC(=O)O)c(C)n2C(=O)c1ccccc1
not listed: [10]
inactive: all other assays above

NC(C(=O)N[C@@H]1C(=O)N2C(C(=O)O)=C(Cl)CS[C@H]12)c1ccccc1 (some centres undefined)
not listed: [10]
inactive: all other assays above

O=c1ccn([C@@H]2O[C@H](COP(=O)(O)OP(=O)(O)O)[C@@H](O)[C@H]2O)c(=O)[nH]1
not listed: [10]
inactive: all other assays above

Nn1nnc2ccccc21
not listed: [10]
inactive: all other assays above

Cc1cccc(C)c1OCC(N)C(C)C (centres undefined)
not listed: [10]
inactive: all other assays above

CC(=O)C(C)=O
not listed: [10]
inactive: all other assays above

CN(C)C(=O)/N=N/C(=O)N(C)C
not listed: [10]
inactive: all other assays above

NC1C=CC=C(C(=O)O)C1 (centres undefined)
not listed: [10]
inactive: all other assays above

O=C(O)CCC(=O)N1CCCC1C(=O)O (centres undefined)
not listed: [10]
inactive: all other assays above

CC(C)C[C@H](NC(=O)[C@H](O)[C@H](N)Cc1ccccc1)C(=O)O
not listed: [10]
inactive: all other assays above

OC[C@H]1NC[C@@H](O)[C@@H]1O
not listed: [10]
inactive: all other assays above

CNc1ncnc2c1ncn2[C@H]1C[C@H](OP(=O)(O)O)[C@@H](COP(=O)(O)O)O1
not listed: [10]
inactive: all other assays above

NC(=O)CC[C@H](N)C(=O)O
not listed: [10]
inactive: all other assays above

CC(=O)O[C@H]1CC2(C)[C@@H](C[C@@H](O)[C@H]3[C@@]4(C)CC[C@@H](O)[C@@H](C)[C@@H]4CC[C@@]32C)C1=C(CCC=C(C)C)C(=O)O (some centres undefined)
not listed: [10]
inactive: all other assays above

Nc1ccc(N2C(=O)c3ccccc3C2=O)c(Cl)c1
not listed: [10]
inactive: all other assays above

Nc1ccc(CCNc2ncnc3c2ncn3C2OC(CO)C(O)C2O)cc1 (centres undefined)
not listed: [10]
inactive: all other assays above

[Li+]
not listed: [10]
inactive: all other assays above

COC(=O)C(N)Cc1ccc(Cl)cc1 (centres undefined)
not listed: [10]
inactive: all other assays above

CC1CCN=C(N)S1 (centres undefined)
not listed: [10]
inactive: all other assays above

NCCNS(=O)(=O)c1cccc2c(Cl)cccc12
not listed: [9]
inactive: all other assays above

NC(N)=NC(N)=Nc1cccc(Cl)c1
inactive: all assays above

COc1cc(C(O)CO)ccc1O (centres undefined)
not listed: [10]
inactive: all other assays above

CC#CCOC(=O)c1c(C)nc2sc3c(c2c1N)CCC(O)C3 (centres undefined)
not listed: [8] | [10]
inactive: all other assays above
